This is an account of results in PubChem BioAssay (Tox21).

Structures are written as SMILES. “And” between values parts separate entries of the source, which are not always exact repeats. Equal entries are not always repeated. Records with an inconclusive call do not appear. The source made the active and inactive calls. Unless noted, calls follow the shape of the dose curve; as a rule, active = well fitted curve in the direction sought with a large enough effect in the repeat runs; inconclusive = weak or mixed curves; inactive = no such curve, though single readings can be large; an effect the other way counts as inactive or inconclusive.

For assay [1], the target named is Acetylcholinesterase (Homo sapiens) (UniProt P22303). Kind of assay: Acetylcholinesterase (AChE) small molecule antagonists: enzyme-based qHTS assay (AID 1347397; calls by dose curve; also: nearly all actives have a fitted effect of over 55% in size). Particulars: Potency: AChE enzyme activity inhibition. Put shortly: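 Colorimetric DTNB readout of acetylthiocholine hydrolysis, 10 min at room temperature, after 30 min room-temperature exposure of 50 mU/mL recombinant human enzyme to compound; DMSO vehicle control.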
(In qHTS, concentration-response curves come from the screen itself.)

For assay [2] the target is unchanged. In words: Acetylcholinesterase (AChE) small molecule antagonists: fluorescence cell-based qHTS assay (AID 1347398; calls by dose curve; also: nearly all actives have a fitted effect of over 50% in size; also: potency is read from the fitted curve at half-maximal effect). To be noted: Potency: AChE activity. An outline of the steps:
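Cellular AChE activity read as thiocholine from acetylthiocholine hydrolysis, detected by Thiolite Green fluorescence at 490/520 nm after 40 min at room temperature. Compounds were pre-incubated 30 min at 37 C on adherent SH-SY5Y cells.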

For assay [3] the target is unchanged. In words: Acetylcholinesterase (AChE) small molecule antagonists: enzyme-based qHTS assay with human liver microsomes (AID 1347399; calls by dose curve; also: nearly all actives have a fitted effect of over 60% in size). To be noted: Potency: qHTS inhibition. Put shortly: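 Recombinant human AChE (50 mU/mL in the enzyme mix) and human liver microsomes (0.25 mg/mL final) were preincubated with compound and NADPH (0.25 mg/mL final) for 30 min at 37 C. Acetylthiocholine/DTNB was then added; thiocholine was read colorimetrically after 10 min at room temperature.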

For assay [4], the target named is Cytochrome P450 2D6 (Homo sapiens) (UniProt P10635). Kind of assay: Cytochrome P450 Family 2 Subfamily D Member 6 (CYP2D6) small molecule antagonists: luciferase reporter qHTS assay (AID 1671196). Also: nearly all actives have a fitted effect of over 50% in size. Also: potency is read from the fitted curve at half-maximal effect. As to activity change, negative = inhibition: series mostly up to about 120 µM. An outline of the steps: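 Chemicals tested for interference with CYP2D6 activity; proluciferin substrate, NADPH regeneration, 1 h at room temperature, luminescent detection.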
A general note: A reporter such as luciferase makes a cellular process visible.

Assay [5] has as its target Cytochrome P450 2C19 (Homo sapiens) (UniProt P33261). Kind of assay: Cytochrome P450 Family 2 Subfamily C Member 19 (CYP2C19) small molecule antagonists: luciferase reporter qHTS assay (AID 1671197). Also: nearly all actives have a fitted effect of over 65% in size. Also: potency is read from the fitted curve at half-maximal effect. As to activity change, negative = inhibition: series mostly up to about 120 µM. An outline of the steps:
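Luminescent readout of CYP2C19 activity: luciferin product detected 20 min after adding detection reagent. Before that, compound and enzyme-substrate mix preincubated 10 min at room temperature; NADPH-regenerating system started a 1 h, 37C reaction. Ketoconazole as positive control.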

Assay [6] addresses Cytochrome P450 2C9 (Homo sapiens) (UniProt P11712). Kind of assay: Cytochrome P450 Family 2 Subfamily C Member 9 (CYP2C9) small molecule antagonists: luciferase reporter qHTS assay (AID 1671198). Also: nearly all actives have a fitted effect of over 50% in size. Also: potency is read from the fitted curve at half-maximal effect. As to activity change, negative = inhibition: series mostly up to about 120 µM. Put shortly:
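Enzyme-substrate mix preincubated with compound 10 min at room temperature; reaction started with NADPH regeneration solution, 1 h 37C. Luminescent luciferin product read after 20 min detection reagent.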

For assay [7], the target named is Cytochrome P450 1A2 (Homo sapiens) (UniProt P05177). In words: Cytochrome P450 Family 1 Subfamily A Member 2 (CYP1A2) small molecule antagonists: luciferase reporter qHTS assay (AID 1671199). Also: nearly all actives have a fitted effect of over 50% in size. Also: potency is read from the fitted curve at half-maximal effect. As to activity change, negative = inhibition: series mostly up to about 120 µM. Put shortly: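 Read-out is luminescence from luciferin detection reagent (20 min) proportional to CYP1A2 activity; compounds in DMSO preincubated 10 min with enzyme and proluciferin substrate, then NADPH regeneration solution, 1 h, room temperature.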

Assay [8] deals with Voltage-gated inwardly rectifying potassium channel KCNH2 (Homo sapiens) (UniProt Q12809). In words: Human Ether-a-go-go-Related Gene (hERG) channel small molecule antagonists: fluorescence cell-based qHTS assay (AID 1671200). Also: nearly all actives have a fitted effect of over 50% in size. Also: potency is read from the fitted curve at half-maximal effect.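 As to activity change, negative = inhibition: hERG-expressing U2OS cells given a thallium stimulus after FluxOR II dye loading; series mostly up to about 77 µM.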 Put shortly:
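Thallium served as the potassium surrogate; its influx into dye-loaded U2OS cells carrying the channel was measured by fluorescence over 2 min.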

In assay [9] the target is Cytochrome P450 3A4 (Homo sapiens) (UniProt P08684). In words: Cytochrome P450 Family 3 Subfamily A Member 4 (CYP3A4) small molecule antagonists: luciferase reporter qHTS assay (AID 1671201). Also: nearly all actives have a fitted effect of over 50% in size. Also: potency is read from the fitted curve at half-maximal effect. As to activity change, negative = inhibition: series mostly up to about 120 µM. An outline of the steps: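 Relative luminescence units after 20 min with luciferin detection reagent served as read-out. Beforehand, CYP3A4 turned over a proluciferin substrate for 1 h at room temperature with NADPH regeneration, following 10 min compound preincubation.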
% is scaled to controls: 0 for no effect and ±100 for the full control effect.

Chain of Cytochrome P450 2D6 (Homo sapiens) (P10635 whole entry, looked up): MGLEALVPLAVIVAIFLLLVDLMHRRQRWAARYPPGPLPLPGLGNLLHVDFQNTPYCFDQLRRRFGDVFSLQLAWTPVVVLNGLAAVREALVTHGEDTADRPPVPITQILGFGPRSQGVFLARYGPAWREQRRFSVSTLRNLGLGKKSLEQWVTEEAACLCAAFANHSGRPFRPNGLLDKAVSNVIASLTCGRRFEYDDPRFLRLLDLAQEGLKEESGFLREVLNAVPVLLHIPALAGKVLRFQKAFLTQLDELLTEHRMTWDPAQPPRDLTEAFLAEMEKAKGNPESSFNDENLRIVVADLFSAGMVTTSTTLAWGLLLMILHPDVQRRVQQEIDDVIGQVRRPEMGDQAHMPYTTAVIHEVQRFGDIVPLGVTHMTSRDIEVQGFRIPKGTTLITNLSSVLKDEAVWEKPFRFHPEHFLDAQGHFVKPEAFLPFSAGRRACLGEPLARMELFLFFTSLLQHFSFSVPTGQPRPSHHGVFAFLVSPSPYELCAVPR
Chain of Cytochrome P450 2C19 (Homo sapiens) (P33261 whole entry, looked up): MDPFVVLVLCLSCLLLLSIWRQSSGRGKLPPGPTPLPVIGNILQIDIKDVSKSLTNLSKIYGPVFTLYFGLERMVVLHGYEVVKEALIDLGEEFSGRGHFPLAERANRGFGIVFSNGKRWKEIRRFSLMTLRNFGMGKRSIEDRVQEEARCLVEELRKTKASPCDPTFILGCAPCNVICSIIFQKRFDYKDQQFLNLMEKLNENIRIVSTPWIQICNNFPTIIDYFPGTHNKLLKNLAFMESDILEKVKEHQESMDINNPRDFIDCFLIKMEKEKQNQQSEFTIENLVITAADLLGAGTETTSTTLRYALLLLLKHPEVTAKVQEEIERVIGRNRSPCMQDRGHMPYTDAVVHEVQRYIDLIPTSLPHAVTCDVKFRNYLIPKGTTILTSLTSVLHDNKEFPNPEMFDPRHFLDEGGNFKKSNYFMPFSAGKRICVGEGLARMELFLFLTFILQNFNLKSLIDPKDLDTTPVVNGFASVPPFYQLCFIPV
Chain of Cytochrome P450 3A4 (Homo sapiens) (P08684 whole entry, looked up): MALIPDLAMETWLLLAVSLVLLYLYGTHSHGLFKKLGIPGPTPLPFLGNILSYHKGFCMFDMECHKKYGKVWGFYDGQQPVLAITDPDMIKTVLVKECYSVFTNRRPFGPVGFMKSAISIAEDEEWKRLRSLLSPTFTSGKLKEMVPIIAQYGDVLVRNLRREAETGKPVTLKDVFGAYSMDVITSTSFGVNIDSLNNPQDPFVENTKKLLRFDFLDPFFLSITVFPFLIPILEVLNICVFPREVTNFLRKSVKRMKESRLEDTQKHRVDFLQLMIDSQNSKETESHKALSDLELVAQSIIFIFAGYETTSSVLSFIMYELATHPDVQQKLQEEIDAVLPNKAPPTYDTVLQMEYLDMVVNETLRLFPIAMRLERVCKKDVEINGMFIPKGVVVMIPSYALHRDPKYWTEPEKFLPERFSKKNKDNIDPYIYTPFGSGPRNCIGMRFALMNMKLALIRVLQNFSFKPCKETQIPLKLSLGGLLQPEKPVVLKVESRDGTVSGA
Chain of Cytochrome P450 2C9 (Homo sapiens) (P11712 whole entry, looked up): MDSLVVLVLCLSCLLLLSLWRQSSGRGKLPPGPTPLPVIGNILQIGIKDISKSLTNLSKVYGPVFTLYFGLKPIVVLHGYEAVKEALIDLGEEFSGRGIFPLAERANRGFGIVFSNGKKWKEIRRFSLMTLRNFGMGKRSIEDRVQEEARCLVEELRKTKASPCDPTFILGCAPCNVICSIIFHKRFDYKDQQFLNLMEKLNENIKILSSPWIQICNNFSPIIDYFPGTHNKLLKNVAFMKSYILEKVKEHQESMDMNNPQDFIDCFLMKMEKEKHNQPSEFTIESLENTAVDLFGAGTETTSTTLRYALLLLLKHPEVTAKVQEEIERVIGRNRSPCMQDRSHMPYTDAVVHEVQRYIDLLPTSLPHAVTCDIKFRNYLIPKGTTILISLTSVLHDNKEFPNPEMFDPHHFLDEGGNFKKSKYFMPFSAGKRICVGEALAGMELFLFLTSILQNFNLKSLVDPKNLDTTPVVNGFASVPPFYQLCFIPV
Chain of Acetylcholinesterase (Homo sapiens) (P22303 whole entry, looked up): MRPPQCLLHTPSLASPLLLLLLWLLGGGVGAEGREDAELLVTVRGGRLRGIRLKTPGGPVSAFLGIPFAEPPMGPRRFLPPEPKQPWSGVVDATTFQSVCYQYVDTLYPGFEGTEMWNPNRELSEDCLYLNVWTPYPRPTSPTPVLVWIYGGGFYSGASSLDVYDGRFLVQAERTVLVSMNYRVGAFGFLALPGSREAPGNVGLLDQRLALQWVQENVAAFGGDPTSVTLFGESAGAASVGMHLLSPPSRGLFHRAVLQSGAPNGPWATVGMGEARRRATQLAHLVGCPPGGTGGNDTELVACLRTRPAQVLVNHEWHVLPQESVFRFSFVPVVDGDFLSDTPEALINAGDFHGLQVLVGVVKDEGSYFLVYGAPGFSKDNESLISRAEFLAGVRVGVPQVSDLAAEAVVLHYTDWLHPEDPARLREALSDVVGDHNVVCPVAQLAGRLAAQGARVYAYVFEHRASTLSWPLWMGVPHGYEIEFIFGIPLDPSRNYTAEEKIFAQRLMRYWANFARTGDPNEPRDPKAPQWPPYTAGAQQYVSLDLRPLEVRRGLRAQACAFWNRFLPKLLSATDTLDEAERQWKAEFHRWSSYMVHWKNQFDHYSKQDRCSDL
Chain of Voltage-gated inwardly rectifying potassium channel KCNH2 (Homo sapiens) (Q12809 whole entry, looked up): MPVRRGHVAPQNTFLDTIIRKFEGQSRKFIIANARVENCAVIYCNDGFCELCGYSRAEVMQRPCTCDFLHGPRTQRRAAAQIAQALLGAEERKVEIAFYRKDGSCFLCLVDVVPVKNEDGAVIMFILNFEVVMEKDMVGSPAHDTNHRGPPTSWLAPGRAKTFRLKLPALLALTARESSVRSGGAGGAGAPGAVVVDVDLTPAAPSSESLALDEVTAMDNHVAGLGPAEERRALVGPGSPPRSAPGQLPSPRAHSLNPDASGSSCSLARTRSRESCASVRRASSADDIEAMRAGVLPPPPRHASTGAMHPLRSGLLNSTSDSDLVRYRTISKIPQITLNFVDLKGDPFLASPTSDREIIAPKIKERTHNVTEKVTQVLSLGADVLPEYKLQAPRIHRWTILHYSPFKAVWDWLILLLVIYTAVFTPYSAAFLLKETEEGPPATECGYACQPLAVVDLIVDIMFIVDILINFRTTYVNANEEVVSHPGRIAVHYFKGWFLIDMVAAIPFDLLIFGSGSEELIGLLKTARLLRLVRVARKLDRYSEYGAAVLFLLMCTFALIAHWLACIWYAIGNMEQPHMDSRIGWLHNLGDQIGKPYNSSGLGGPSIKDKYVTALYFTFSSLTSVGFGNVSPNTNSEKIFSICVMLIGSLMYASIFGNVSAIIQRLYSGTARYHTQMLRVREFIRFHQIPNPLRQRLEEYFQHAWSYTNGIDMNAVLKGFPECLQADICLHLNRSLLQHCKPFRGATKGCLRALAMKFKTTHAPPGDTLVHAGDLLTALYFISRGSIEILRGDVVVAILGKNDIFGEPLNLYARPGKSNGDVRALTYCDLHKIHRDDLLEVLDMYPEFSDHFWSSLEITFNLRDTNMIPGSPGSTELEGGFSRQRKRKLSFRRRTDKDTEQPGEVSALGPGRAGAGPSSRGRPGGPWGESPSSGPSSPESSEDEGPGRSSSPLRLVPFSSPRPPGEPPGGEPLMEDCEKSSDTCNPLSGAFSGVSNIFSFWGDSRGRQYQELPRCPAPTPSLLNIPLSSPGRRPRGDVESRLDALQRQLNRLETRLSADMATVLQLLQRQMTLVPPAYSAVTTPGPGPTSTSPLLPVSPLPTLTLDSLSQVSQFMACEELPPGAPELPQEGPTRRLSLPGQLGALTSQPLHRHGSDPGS
Chain of Cytochrome P450 1A2 (Homo sapiens) (P05177 whole entry, looked up): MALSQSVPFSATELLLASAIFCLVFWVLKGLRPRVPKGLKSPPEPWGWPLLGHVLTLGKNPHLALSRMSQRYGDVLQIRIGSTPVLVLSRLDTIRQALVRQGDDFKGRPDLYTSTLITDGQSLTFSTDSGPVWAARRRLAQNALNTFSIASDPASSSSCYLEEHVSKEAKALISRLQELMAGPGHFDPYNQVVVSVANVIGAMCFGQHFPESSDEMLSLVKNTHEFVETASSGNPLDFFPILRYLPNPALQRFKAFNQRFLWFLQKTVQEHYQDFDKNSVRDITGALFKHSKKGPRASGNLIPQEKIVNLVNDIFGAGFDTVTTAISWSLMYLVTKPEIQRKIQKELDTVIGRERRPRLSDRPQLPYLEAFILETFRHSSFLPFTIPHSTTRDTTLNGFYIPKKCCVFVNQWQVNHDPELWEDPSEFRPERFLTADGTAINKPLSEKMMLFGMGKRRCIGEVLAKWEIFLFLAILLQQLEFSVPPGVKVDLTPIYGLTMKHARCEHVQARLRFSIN

As to `CCN(CC)CCc1c[nH]c2ccccc12`, the Potency entry in [1], in [2], in assay [3], in [5], in assay [6] and in assay [8] was “inactive” each time. In addition, the Potency entry in assay [9] is “inactive”. The values for the Potency in assay [4] and in [7] were 5.26 µM (active) and 52.6 µM (active), respectively.

`O=[N+]([O-])c1ccccc1-c1ccccc1`: the Potency result in assay [1], in assay [2], in [3], in [4], in assay [8] and in [9] was “inactive” throughout. In addition, the Potency in assay [5] is 35.6 µM (active); in assay [6] it was 25.2 µM (active); in assay [7], 1.59 µM (active).

In the case of `N#CC(C#N)=NNc1cccc(Cl)c1`, the Potency result in assay [1], in assay [2] and in assay [3] was “inactive” in each case. Also, the Potency in [4] was 63.3 µM (active); in assay [5], 79.6 µM (active); in assay [6], 8.94 µM (active); in assay [7] it was 8.94 µM (active); in [9] it was 11.2 µM (active).

For the compound `O=[N+]([O-])c1ccc(Cl)c(Cl)c1Cl`, the Potency result in assay [1], in assay [2], in assay [3], in assay [4], in assay [6] and in [8] was “inactive” in each case. Also, in assay [9], the Potency entry is “inactive”. Further, the Potency is 55.6 µM (active) in assay [5] and 8.8 µM (active) in assay [7].

As for `C#CC1(O)CCCCC1`, the Potency entry in assay [1], in assay [2], in [3], in [4], in [5] and in assay [6] was “inactive” in each case. The Potency entry in [7], in assay [8] and in [9] was “inactive” throughout.

For `CC1CCCC1`, the Potency entry in [1], in [2], in assay [3], in assay [4] and in assay [8] was “inactive” each time. The Potency is 17.6 µM (active) in assay [5], 8.8 µM (active) in [6], 39.3 µM (active) in assay [7] and 27.8 µM (active) in [9].

In the case of `CC(C)[C@@H](Nc1ccc(C(F)(F)F)cc1Cl)C(=O)OC(C#N)c1cccc(Oc2ccccc2)c1` (stereo partly drawn), the Potency entry in assay [1], in [2], in assay [3], in assay [4], in assay [7] and in [8] was “inactive” each time. Besides, the Potency is 10.8 µM (active) in assay [5] and 6.09 µM (active) in assay [6].

On to `Nc1ccccc1-c1ccccc1`, for which the Potency entry in [1], in [2], in assay [3] and in assay [8] was “inactive” throughout. Further, the Potency in assay [4] is 28.1 µM (active); in [5] it was 35.4 µM (active); in assay [6], 31.5 µM (active); in assay [7], 35.4 µM (active).

Take `Cc1c([N+](=O)[O-])c(C)c([N+](=O)[O-])c(C(C)(C)C)c1[N+](=O)[O-]`: the Potency result in assay [1], in assay [2], in [3], in assay [4], in assay [5] and in assay [6] was “inactive” in each case. The Potency result in assay [9] was “inactive”. The Potency in [7] was 5.03 µM (active).

On to `c1cc[n+]2c(c1)-c1cccc[n+]1CC2`, for which the Potency entry in assay [1], in assay [2], in assay [3], in assay [6] and in [8] was “inactive” throughout. Moreover, the results for the Potency in assay [4], in [5] and in assay [7] were 7.76 µM (active), 9.77 µM (active) and 30.9 µM (active), respectively.

As for `N#Cc1sc2c(=O)c3ccccc3c(=O)c=2sc1C#N`, the Potency entry in assay [1] and in assay [3] was “inactive” in each case. Besides, the Potency in assay [2] is 63.3 µM (active); in [4] it was 35.6 µM (active); in [5], 3.99 µM (active); in assay [6] it was 3.17 µM (active); in [7], 31.7 µM (active); in assay [8], 21.9 µM (active). Further, in assay [9], the Potency is 17.8 µM (active).

As to `O=S(=O)(NS(=O)(=O)C(F)(F)F)C(F)(F)F`, the Potency result in assay [1], in [2] and in assay [3] was “inactive” each time. Moreover, the Potency was 0.447 µM (active) in [4]; 39.8 µM (active) in [5]; 6.31 µM (active) in [6]; 44.7 µM (active) in assay [7]; 38.8 µM (active) in assay [8].

For `c1ccc(Nc2ccc(Nc3ccccc3)cc2)cc1`, the Potency entry in [1], in [2] and in assay [3] was “inactive” each time. Also, the Potency in assay [4] was 39.8 µM (active); in assay [5], 12.6 µM (active); in assay [6], 11.2 µM (active); in assay [7], 31.6 µM (active); in assay [8] it was 38.7 µM (active); in [9] it was 39.8 µM (active).

On to `Clc1c(Cl)c(Cl)c(Cl)c(Cl)c1Cl`, for which the activity change, negative = inhibition in assay [1] was -1.5% [at 10.5 µM] (inactive); in assay [2] it was 3.1% [at 10.5 µM] (inactive); in assay [3], 0% [at 10.5 µM] (inactive); in assay [4], -7.24% [at 10.5 µM] (inactive); in [5], 17.2% [at 10.5 µM] (inactive); in assay [6] it was -2.13% [at 10.5 µM] (inactive). The activity change, negative = inhibition was -10.9% [at 10.5 µM] (inactive) in [7], 10.1% [at 6.97 µM] (inactive) in [8] and 4.21% [at 10.5 µM] (inactive) in [9].

As to `O=C1C2(Cl)C3(Cl)C4(Cl)C(Cl)(Cl)C5(Cl)C3(Cl)C1(Cl)C5(Cl)C24Cl` (stereo not drawn), the Potency entry in assay [1], in [2], in assay [3], in assay [4] and in assay [7] was “inactive” each time. Moreover, the Potency in [5] is 622 nM (active) and 961 nM (active); in [6], 5.55 µM (active) and 6.06 µM (active); in [8] it was 12.1 µM (active) and 14.8 µM (active); in assay [9], 2.78 µM (active) and 3.41 µM (active).

With `CCC1(CC)C(=O)N=C(O)NC1=O`, the Potency result in assay [1], in [2], in assay [3], in assay [4], in assay [5] and in assay [6] was “inactive” in each case. The Potency entry in [7], in assay [8] and in [9] was “inactive” throughout.

In the case of `COP(=S)(OC)Oc1ccc([N+](=O)[O-])c(C)c1`, the Potency result in assay [1], in assay [3] and in [8] was “inactive” throughout. Further, the Potency in assay [2] was 50.2 µM (active); in assay [4] it was 25.2 µM (active); in assay [5], 0.399 µM (active); in assay [6], 7.1 µM (active); in assay [7], 1.12 µM (active); in [9], 7.1 µM (active).

On to `c1ccc2nc(N3CCNCC3)ccc2c1`, for which the Potency entry in [1], in assay [2], in [3], in assay [4], in [5] and in [6] was “inactive” each time. The Potency result in [8] was “inactive”. For the same compound, the Potency in [7] is 1.23 µM (active).

Regarding `COC(=O)N(OC)c1ccccc1COc1ccn(-c2ccc(Cl)cc2)n1`, the Potency entry in assay [1], in assay [2], in assay [3] and in assay [9] was “inactive” throughout. For the same compound, the Potency was 22.4 µM (active) in assay [4], 0.283 µM (active) in [5], 7.1 µM (active) in assay [6] and 1.12 µM (active) in [7].

As for `CCC(C)c1cccc(C(C)CC)c1O` (stereo not drawn), the Potency result in assay [1], in assay [2], in [3], in assay [4] and in assay [8] was “inactive” throughout. Besides, the Potency was 15.9 µM (active) in [6], 22.4 µM (active) in assay [7] and 28.3 µM (active) in assay [9].

With `C[C@@H]1CC2=CC(=O)CC[C@@H]2[C@H]2CC[C@@]3(C)[C@@H](CC[C@]3(C)O)[C@@H]21`, the Potency entry in [1], in assay [2], in [3], in assay [4], in [7] and in [8] was “inactive” throughout. In assay [5], the Potency is 8.71 µM (active).
